Screening data: PubChem, National Center for Advancing Translational Sciences (NCATS)
NPSR antag: blocks cAMP signaling of the human neuropeptide S receptor; Potency, µM (highest dose often 38.3 µM), hits mostly inhibitors; AID 1461; Q6W5P4; CHO-NPSR cells, cAMP TR-FRET, antagonist mode; 1% of 220,000 active; note: nearly all actives have a fitted effect of over 50% in size
Tau fibril FP: blocks human tau fibril formation measured by polarization; P10636; K18 P301L tau heparin fibrillization, Alexa594 FP, 6 h; Potency, µM (titrated, usually from 57.7 µM), most hits filed as inhibitors; 0.39% of 280,000 active; AID 1468; note: nearly all actives have a fitted effect of over 55% in size
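Human tau K18 […] P301L fragment, 15 uM unlabeled plus 0.24 uM Alexa 594-labeled tau (final), with compound and 20 uM heparin in 100 mM sodium acetate pH 7; 6 hr at 37 C, then Alexa 594 FP read.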
ALDH1A1 inh: inhibitors of human aldehyde dehydrogenase 1A1. Potency, µM (doses to about 75.3 µM), most hits filed as inhibitors. P00352. AID 1030. Purified ALDH1A1, NADH fluorescence, propionaldehyde substrate. 7.3% of 220,000 active; active = well fitted inhibition curve with a large enough effect, not every such curve was filed as active; inconclusive = small, poorly fitted or top-dose-only effect, or another doubt; inactive = no such curve, though single readings can be large or run the other way
Target sequence (P00352 whole entry, looked up): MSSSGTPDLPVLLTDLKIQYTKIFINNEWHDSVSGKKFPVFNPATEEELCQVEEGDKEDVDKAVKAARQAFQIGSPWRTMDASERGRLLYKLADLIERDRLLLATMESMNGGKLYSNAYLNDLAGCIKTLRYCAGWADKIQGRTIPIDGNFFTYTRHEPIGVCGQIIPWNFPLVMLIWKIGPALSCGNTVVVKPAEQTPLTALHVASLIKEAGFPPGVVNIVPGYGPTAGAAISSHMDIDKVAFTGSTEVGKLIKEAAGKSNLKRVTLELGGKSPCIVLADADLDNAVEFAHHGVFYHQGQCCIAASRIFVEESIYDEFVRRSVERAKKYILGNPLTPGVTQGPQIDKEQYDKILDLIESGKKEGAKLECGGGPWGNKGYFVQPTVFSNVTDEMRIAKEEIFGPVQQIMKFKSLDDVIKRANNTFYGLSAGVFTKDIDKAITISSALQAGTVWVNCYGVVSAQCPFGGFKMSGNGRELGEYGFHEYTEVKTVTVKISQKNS
HPGD inh: HPGD (human) dehydrogenase inhibition; P15428; purified HPGD, NADH fluorescence kinetic, PGE2 substrate; Potency, µM, actives largely listed as inhibitors; 4.3% of 150,000 active; AID 894; active = well fitted inhibition curve with a large enough effect, not every such curve was filed as active; inconclusive = small, poorly fitted or top-dose-only effect, or another doubt; inactive = no such curve, though single readings can be large or run the other way
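20 nM HPGD preincubated 15 min at room temperature with compound in 50 mM Tris-HCl pH 8, 0.01% Tween 20. Started with 1 mM NAD+ and 30 uM prostaglandin E2; NADH fluorescence (360/450 nm) read 5 times over 30-s intervals, last minus first.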
Tau ThT inhib: tau fibrillization inhibition (ThT binding) | Potency, µM (top dose mostly 57.4 µM), actives largely listed as inhibitors | recombinant tau K18 P301L, heparin-induced fibrillization, ThT fluorescence | 2.1% of 270,000 active | P10636 | AID 1460; note: nearly all actives have a fitted effect of over 55% in size
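Heparin-induced fibrillization of the P301L-mutant K18 repeat-domain fragment of human tau was followed by ThT binding in quantitative high-throughput format.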
Tau fluor counter: counter-screen for tau fibril formation inhibitors | 0.93% of 280,000 active | tau K18 P301L (four-repeat tau fragment) Alexa594 fluorescence, heparin fibrillization | Potency, µM (series often up to 57.7 µM) | AID 1463; note: nearly all actives have a fitted effect of over 55% in size
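Human K18 P301L tau (15 uM unlabeled plus 0.24 uM Alexa 594-labeled, final) in 100 mM sodium acetate pH 7 was mixed with compound and 20 uM heparin and incubated 6 hr at 37 C.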
Hits are given with their value; . = inactive; ? = inconclusive; / = no result shown; [ ] = another dose, or the depositor's remark. A selection: hits, their analogues and other compounds. The true share with any hit is near 9.5%. Unless noted, calls come from the whole dose curve; as a rule, active = well fitted curve in the direction sought with a large enough effect; inconclusive = small, poorly fitted or top-dose-only effect, or another doubt; inactive = no such curve, though single readings can be large; an effect the other way counts as inactive or inconclusive.

SMILES	NPSR antag	Tau fibril FP	ALDH1A1 inh	HPGD inh	Tau ThT inhib	Tau fluor counter
COc1cc(C=C(C(C)=O)C(C)=O)ccc1O	.	.	.	.	?	.
Cc1c(N=Cc2ccc[nH]2)c(=O)n(-c2ccccc2)n1C	.	.	13µM	?	.	.
O=C(O)CN1CCN(Cc2ccccc2)C1=O	.	.	.	.	.	.
COCCCNC(=O)c1cc2c(=O)oc3ccc(C)cc3c2s1	/	.	/	/	.	.
CCc1nc(N2CCN(C(=O)c3ccco3)CC2)c2c3c(sc2n1)CCCC3	?	.	?	.	.	.
O=C(NCc1ccccc1F)C1CCN(C(=O)c2sccc2-n2cccc2)CC1	.	.	2.5µM	/	.	.
Cc1oc2nc(SCC(=O)N3CCCCC3)nc(N)c2c1C	.	.	?	1.4µM	.	.
O=C(OCC(=O)N1CCN(S(=O)(=O)c2ccccc2)CC1)c1ccc([N+](=O)[O-])o1	.	.	20µM	/	.	.
COC(=O)c1sc(NC(=O)c2ccc(C)o2)nc1C	.	.	.	?	.	.
Cc1c(Cl)cccc1NC(=O)c1ccc(OCC(=O)NCc2ccccc2)cc1	.	.	.	.	.	.
COc1ccc(C2CC(=O)C3=C(C2)Nc2ccccc2NC3c2coc3ccccc3c2=O)cc1OC (stereo unspecified)	.	.	10µM	.	.	?
CCN(c1ccccc1)S(=O)(=O)c1ccc(Cl)c(NC(=O)CSc2nncs2)c1	.	.	.	.	.	.
Cc1c(NC(=O)/C(C#N)=C/c2ccc(-c3ccc(Cl)cc3)o2)c(=O)n(-c2ccccc2)n1C	.	.	.	.	14µM	.
CCN1/C(=C/c2ccc3cc(C)ccc3[n+]2CC)Sc2cc(C)ccc21	.	?	?	/	14µM	?
CCCC(=O)NC(=S)Nc1ccc(Cl)cn1	.	.	25µM	.	.	.
C=C(COC)C1=CCC(C(=O)OC)(C(=O)OC)[C@@H](C[N+](=O)[O-])c2ccccc21	/	.	.	.	.	.
Cc1cc(C)c2nc(N3CCC(C(=O)N4CCN(C(=O)c5ccco5)CC4)CC3)sc2c1	.	.	13µM	.	?	.
CCOC(=O)CN1C(=O)C(O)(CC(=O)c2cccc(OC)c2)c2ccccc21 (stereo unspecified)	.	.	0.28µM	.	.	.
O=C(NCc1ccc(Cl)cc1)C1CCN(S(=O)(=O)c2ccccc2)CC1	.	.	?	/	.	.
Cc1cc(-c2ccc(C)c(S(=O)(=O)N3CCCC(C)C3)c2)on1 (stereo unspecified)	/	.	/	/	.	?
COc1ccc(/C=C/C(=O)c2ccccn2)cc1	.	.	?	/	20µM	.
COc1ccc(-c2nc(-c3ccccc3)c(-c3cc([N+](=O)[O-])ccc3C)[nH]2)cc1OC	7.9µM	?	.	.	?	?
COC(=O)C/C=C\[C@@H](C)[C@@H](/C=N\OC[C@@H](C)[C@H](OCc1ccccc1)C(C)C)NS(=O)(=O)c1ccc(C)cc1	/	.[11.6 µM]	.[13.5 µM]	/	.[11.5 µM]	.[11.6 µM]
O=c1[nH]c(=S)c2ncn(-c3ccccc3)c2[nH]1	.	.	25µM	/	.	.
CN1CCN(C(=S)Nc2cc([N+](=O)[O-])ccc2Cl)CC1	.	.	20µM	.	.	.
SMILES	NPSR antag	Tau fibril FP	ALDH1A1 inh	HPGD inh	Tau ThT inhib	Tau fluor counter
O=C(Nc1nc(=S)ss1)c1ccc(Cl)cc1Cl	.	?	6.3µM	22µM	32µM	.
Clc1ccc(C2=NNC(=NCc3ccc4c(c3)OCO4)SC2)cc1	.	.	22µM	/	?	?
CCCN1CCN(C(=S)Nc2sc(CC)cc2C(=O)OC)CC1	.	.	.	/	.	.
Cc1ccccc1CSCCNC(=O)CCSc1ccccc1	.	.	7.1µM	10µM	.	.
O=c1[nH]c2ccc(NC(=S)Nc3ccc(Cl)cc3)cc2[nH]1	.	.	.	.	.	.
COc1cc(NC(=S)N2CCN(C)CC2)c(OC)cc1Cl	.	.	.	/	.	.
CC(C)Cn1c2c(c(O)c(C(=O)Nc3ncccc3O)c1=O)CCCC2	.	.	7.9µM	.	?	.
O=C(c1cccs1)N1CCN(c2ccc(F)cc2)CC1	.	.	.	.	.	.
